According to PubChem BioAssay AID1159580 (chemical genetic matrix, 2015):
“And” between values parts separate entries of the source, which are not always exact repeats. Identical values can stand only once. The campaign covered roughly 5,500 compounds. About 2,000 (36%) were called active. Not shown: some 18% with an inconclusive outcome. Cut-off read from the data, not from the text of the source: active = normalized growth mostly below about 0.91 (no sharp cut-off); inconclusive = no clear call, values can overlap the other calls; inactive = mostly above about 0.92. The list shows a part of the results.

Experiment: chemical genetic growth profiling, strain panel (AID 1159580);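 note: tested at 20 µM; growth read once vehicle control cultures reached saturation at 30 °C; 1 = growth at the plate median or of vehicle wells; lower values mean less growth of the strain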
Conditions: S. cerevisiae deletion strains, growth OD

Measured: normalized growth

CN1CCN(CC(=O)N2c3ccccc3C(=O)Nc3cccnc32)CC1
inactive: locus YAL013W, strain DEP1, stronger effect = lower value 1.01 | locus YAL021C, strain ccr4, stronger effect = lower value 0.991 | locus YAL026C, strain drs2, stronger effect = lower value 1.03 | locus YAL030W, strain snc1, stronger effect = lower value 0.999 | locus YAL040C, strain CLN3, stronger effect = lower value 0.963 | locus YBL061C, strain skt5, stronger effect = lower value 1.01 | locus YBR009C, strain hhf1, stronger effect = lower value 0.999 | locus YBR021W, strain FUR4, stronger effect = lower value 1.02 | locus YBR023C, strain chs3, stronger effect = lower value 1.01 | locus YBR171W, strain sec66, stronger effect = lower value 1.02 | locus YBR229C, strain ROT2, stronger effect = lower value 1.01 | locus YBR231C, strain swc5, stronger effect = lower value 1.01 | locus YBR279W, strain paf1, stronger effect = lower value 1.01 | locus YCL011C, strain gbp2, stronger effect = lower value 1.02 | locus YCL016C, strain dcc1, stronger effect = lower value 1 | locus YCL029C, strain bik1, stronger effect = lower value 1.02 | locus YCL061C, strain MRC1 (second series), stronger effect = lower value 0.981 | locus YCL061C, strain MRC1, stronger effect = lower value 1.02 | locus YCL069W, strain vba3, stronger effect = lower value 1.03 | locus YCR088W, strain abp1, stronger effect = lower value 1.01 | locus YDL005C, strain med2, stronger effect = lower value 0.999 | locus YDL035C, strain GPR1, stronger effect = lower value 1.02 | locus YDL040C, strain nat1, stronger effect = lower value 0.992 | locus YDL074C, strain BRE1, stronger effect = lower value 1.05 | locus YDL101C, strain DUN1, stronger effect = lower value 1.02 | locus YDL134C, strain PPH21, stronger effect = lower value 0.991 | locus YDL185W, strain tfp1, stronger effect = lower value 1 | locus YDL192W, strain arf1, stronger effect = lower value 1.01 | locus YDR001C, strain nth1, stronger effect = lower value 1.01 | locus YDR069C, strain doa4, stronger effect = lower value 0.989 | locus YDR101C, strain arx1, stronger effect = lower value 1 | locus YDR137W, strain rgp1, stronger effect = lower value 1.02 | locus YDR150W, strain NUM1, stronger effect = lower value 1.01 and 1 | locus YDR159W, strain sac3, stronger effect = lower value 1.01 | locus YDR162C, strain NBP2, stronger effect = lower value 1.01 | locus YDR195W, strain ref2 0.999 | locus YDR297W, strain sur2, stronger effect = lower value 1.01 | locus YDR318W, strain mcm21, stronger effect = lower value 1.02 | locus YDR334W, strain swr1, stronger effect = lower value 1.04 | locus YDR335W, strain msn5, stronger effect = lower value 1.04 | locus YDR363W, strain ESC2, stronger effect = lower value 1.02 | locus YDR388W, stronger effect = lower value 1.02 | locus YDR392W, strain spt3, stronger effect = lower value 1.01 | locus YDR502C, strain sam2, stronger effect = lower value 1.02 | locus YEL003W, strain gim4, stronger effect = lower value 1.01 | locus YEL037C, strain rad23, stronger effect = lower value 1.01 | locus YEL061C, strain CIN8 (second series), stronger effect = lower value 1.03 | locus YEL061C, strain CIN8, stronger effect = lower value 1.01 | locus YER002W, strain NOP16, stronger effect = lower value 0.986 | locus YER015W, strain faa2, stronger effect = lower value 1.02 | locus YER016W, strain bim1, stronger effect = lower value 0.997 | locus YER110C, stronger effect = lower value 1.02 | locus YER111C, strain swi4, stronger effect = lower value 1.02 | locus YER155C, strain BEM2 (second series), stronger effect = lower value 1.08 | locus YER155C, strain BEM2, stronger effect = lower value 1.01 | locus YER167W, strain BCK2, stronger effect = lower value 1.02 | locus YFR010W, strain ubp6, stronger effect = lower value 1.02 | locus YGL078C, strain dbp3, stronger effect = lower value 1.01 | locus YGL086W, strain mad1, stronger effect = lower value 1.01 | locus YGL167C, strain pmr1, stronger effect = lower value 1.01 | locus YGL173C, strain kem1, stronger effect = lower value 1.06 | locus YGL227W, strain vid30, stronger effect = lower value 1.02 | locus YGL240W, strain doc1, stronger effect = lower value 1.02 | locus YGL248W, strain PDE1, stronger effect = lower value 1.01 | locus YGL253W, strain hxk2, stronger effect = lower value 1.01 | locus YGR078C, strain PAC10, stronger effect = lower value 1.02 | locus YGR135W, strain pre9, stronger effect = lower value 1.01 | locus YGR229C, strain SMI1, stronger effect = lower value 1.01 and 0.968 | locus YGR252W, strain gcn5, stronger effect = lower value 0.995 | locus YHR013C, strain ard1, stronger effect = lower value 1.03 | locus YHR027C, strain rpn1, stronger effect = lower value 1.01 | locus YHR030C, strain SLT2, stronger effect = lower value 1.01 and 0.978 | locus YHR079C, strain IRE1 (second series), stronger effect = lower value 1.02 | locus YHR079C, strain IRE1, stronger effect = lower value 0.986 | locus YHR094C, strain hxt1, stronger effect = lower value 1.02 | locus YHR129C, strain ARP1, stronger effect = lower value 0.995 | locus YHR142W, strain chs7, stronger effect = lower value 1.04 | locus YHR200W, strain rpn10, stronger effect = lower value 1.01 | locus YIL066C, strain RNR3, stronger effect = lower value 1.01 | locus YIL073C, strain SPO22, stronger effect = lower value 1.02 | locus YIL125W, strain kgd1, stronger effect = lower value 1.01 | locus YIR030C, strain dcg1, stronger effect = lower value 1.01 | locus YJL092W, strain hpr5, stronger effect = lower value 1.02 | locus YJL095W, strain BCK1 (second series), stronger effect = lower value 0.991 | locus YJL095W, strain BCK1, stronger effect = lower value 1.04 and 0.99 | locus YJL115W, strain asf1, stronger effect = lower value 1.01 | locus YJL129C, strain trk1, stronger effect = lower value 1.03 | locus YJL134W, strain LCB3, stronger effect = lower value 1.01 | locus YJL154C, strain vps35, stronger effect = lower value 1.01 | locus YJL164C, strain tpk1, stronger effect = lower value 1.01 | locus YJL166W, strain qcr8, stronger effect = lower value 1.03 | locus YJL168C, strain set2, stronger effect = lower value 1.02 | locus YJL187C, strain SWE1 (second series), stronger effect = lower value 1.01 | locus YJR043C, strain POL32, stronger effect = lower value 1.01 | locus YJR066W, strain TOR1, stronger effect = lower value 0.926
